Reference: PubChem BioAssay (Tox21)
Records with an inconclusive call do not appear. Active and inactive are the calls of the source. Unless noted, calls follow the shape of the dose curve; as a rule, active = well fitted curve in the direction sought with a large enough effect in the repeat runs; inconclusive = weak or mixed curves; inactive = no such curve, though single readings can be large; an effect the other way counts as inactive or inconclusive.

Key:
[1] = qHTS assay to identify small molecule antagonists of the estrogen receptor beta (ER-beta) signaling pathway - cell viability counter screen (AID 1259382);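 also: HEK293T cells carrying ER-beta-UAS-bla reporter stimulated with estradiol; series mostly up to about 92 µM; nearly all actives have a fitted effect of over 55% in size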
How it was run: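 HEK293T ER-beta-UAS-bla, 2% charcoal-stripped FBS; compounds + 1nM E2 16 hr 37C; CellTiter-Glo luminescence, 30 min RT.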

[2] = qHTS assay to identify small molecule agonists or antagonists of the thyroid stimulating hormone receptor (TSHR) signaling pathway - wild type cell line counter screen (AID 1259384; calls by dose curve)
How it was run: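 Wild-type Hek293 cells, 800/well, 18 h at 37C, then compound with Ro20-1724 for 30 min RT. cAMP by HTRF (cAMP-d2/anti-cAMP cryptate), 1 h RT, fluorescence read. 15 concentrations, triplicates.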

[3] = target: Thyrotropin receptor (Homo sapiens) (UniProt P16473); assay: qHTS assay to identify small molecule antagonists of the thyroid stimulating hormone receptor (TSHR) signaling pathway (AID 1259385; calls by dose curve; also: nearly all actives have a fitted effect of over 20% in size)
Thyrotropin receptor (Homo sapiens), sequence (P16473 whole entry, looked up): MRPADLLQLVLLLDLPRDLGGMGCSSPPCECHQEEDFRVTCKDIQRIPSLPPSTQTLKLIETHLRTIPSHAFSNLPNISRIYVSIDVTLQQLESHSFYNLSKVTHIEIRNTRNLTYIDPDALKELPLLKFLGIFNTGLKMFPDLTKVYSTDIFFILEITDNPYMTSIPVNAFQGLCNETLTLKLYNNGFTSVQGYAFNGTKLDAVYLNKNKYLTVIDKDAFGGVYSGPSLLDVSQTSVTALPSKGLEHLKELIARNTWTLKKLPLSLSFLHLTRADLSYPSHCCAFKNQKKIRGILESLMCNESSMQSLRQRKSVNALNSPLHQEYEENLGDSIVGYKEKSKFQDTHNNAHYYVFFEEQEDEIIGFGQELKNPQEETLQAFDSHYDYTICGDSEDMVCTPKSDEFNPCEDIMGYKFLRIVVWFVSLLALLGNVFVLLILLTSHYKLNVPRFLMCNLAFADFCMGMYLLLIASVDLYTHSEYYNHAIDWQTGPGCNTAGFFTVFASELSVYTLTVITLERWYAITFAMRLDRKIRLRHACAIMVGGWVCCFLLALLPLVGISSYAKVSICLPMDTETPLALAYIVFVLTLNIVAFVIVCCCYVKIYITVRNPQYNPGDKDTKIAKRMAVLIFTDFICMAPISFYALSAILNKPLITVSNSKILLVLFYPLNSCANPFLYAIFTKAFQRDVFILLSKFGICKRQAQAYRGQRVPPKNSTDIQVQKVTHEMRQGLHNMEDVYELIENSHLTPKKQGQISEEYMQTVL
How it was run: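 TSHR-HEK293 cells (800/well) plated 18 h, then compounds with Ro20-1724 and TSH at 1.5 ng/mL final, 30 min at room temperature. cAMP quantified by HTRF (cAMP-d2/anti-cAMP-cryptate, 1 h); 15 concentrations in triplicate.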

[4] = qHTS assay to identify small molecule agonists of the estrogen receptor alpha (ER-alpha) signaling pathway in the presence of an antagonist - cell viability counter screen (AID 1259386);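 also: series mostly up to about 92 µM; cells exposed to compounds for 22 h at 37 °C before the viability read; nearly all actives have a fitted effect of over 30% in size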
How it was run: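 Steps: 5-day stripped-FBS culture; seed and incubate 24hr; add ICI-182,780 (10.0nM final); pin 15-point compound titration; incubate 22hr at 37C; add CellTiter-Fluor at 21hr; read fluorescence.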

[5] = target: Progesterone receptor (Homo sapiens) (UniProt P06401); assay: qHTS assay to identify small molecule agonists of the progesterone receptor (PR) signaling pathway (AID 1346784; calls by dose curve; also: nearly all actives have a fitted effect of over 30% in size)
Progesterone receptor (Homo sapiens), sequence (P06401 whole entry, looked up): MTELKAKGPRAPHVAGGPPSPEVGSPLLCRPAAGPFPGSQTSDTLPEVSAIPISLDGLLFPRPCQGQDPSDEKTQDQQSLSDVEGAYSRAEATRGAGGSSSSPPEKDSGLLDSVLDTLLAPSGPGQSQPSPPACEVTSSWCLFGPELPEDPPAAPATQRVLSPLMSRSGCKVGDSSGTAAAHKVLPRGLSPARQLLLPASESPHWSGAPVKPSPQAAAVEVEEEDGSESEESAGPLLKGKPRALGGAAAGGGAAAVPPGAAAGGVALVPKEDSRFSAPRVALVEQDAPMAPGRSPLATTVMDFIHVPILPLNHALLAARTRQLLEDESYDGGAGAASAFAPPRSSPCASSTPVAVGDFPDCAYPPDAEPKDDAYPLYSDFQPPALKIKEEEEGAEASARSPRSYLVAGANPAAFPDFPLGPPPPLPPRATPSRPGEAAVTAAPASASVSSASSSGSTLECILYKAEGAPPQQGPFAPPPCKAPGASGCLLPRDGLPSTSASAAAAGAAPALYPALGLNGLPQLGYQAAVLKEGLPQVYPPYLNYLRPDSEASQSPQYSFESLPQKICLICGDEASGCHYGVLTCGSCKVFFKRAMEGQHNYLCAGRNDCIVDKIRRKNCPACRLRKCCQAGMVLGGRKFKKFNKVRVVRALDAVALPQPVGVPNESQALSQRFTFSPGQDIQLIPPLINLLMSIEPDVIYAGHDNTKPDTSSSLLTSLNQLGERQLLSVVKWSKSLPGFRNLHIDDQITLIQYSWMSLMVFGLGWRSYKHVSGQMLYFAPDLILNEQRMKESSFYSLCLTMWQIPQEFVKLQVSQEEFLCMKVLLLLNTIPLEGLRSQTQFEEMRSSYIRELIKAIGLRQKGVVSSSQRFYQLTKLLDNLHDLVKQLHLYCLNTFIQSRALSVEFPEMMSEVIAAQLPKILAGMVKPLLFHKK
How it was run: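 HEK 293T PR-UAS-bla reporter cells, 2% charcoal-stripped FBS; 6 hr settle at 37C/5% CO2, compound (DMSO) 16 hr, LiveBLAzer B/G FRET substrate 2 hr RT, fluorescence intensity read.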

[6] = target: Progesterone receptor (Homo sapiens) (UniProt P06401); assay: qHTS assay to identify small molecule antagonists of the progesterone receptor (PR) signaling pathway (AID 1346795; active = well fitted inhibition curve with a large enough effect in the signal ratio in the repeat runs, not every such curve was filed as active; the % refers to the signal ratio)
How it was run: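 Beta-lactamase reporter, HEK293T PR-UAS-bla line; 2% charcoal-stripped FBS; 6 hr pre-incubation, 37C/5% CO2. Compound + R5020 1 nM final, 16 hr. LiveBLAzer B/G FRET substrate, 2 hr RT; fluorescence intensity read.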

[7] = qHTS assay to identify small molecule antagonists of the progesterone receptor (PR) signaling pathway - cell viability counter screen (AID 1346798); also: series mostly up to about 92 µM; nearly all actives have a fitted effect of over 50% in size
How it was run: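 Luminescence readout (CellTiter-Glo, 30 min, RT) of viability in PR-UAS-bla HEK293T cells exposed to compound and R5020 agonist for 16 hr at 37C, 5% CO2; run in the same wells as the beta-lactamase reporter read.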

[8] = qHTS assay to identify small molecule agonists of the progesterone receptor (PR) signaling pathway - cell viability counter screen (AID 1346799; calls by dose curve; also: nearly all actives have a fitted effect of over 45% in size)
How it was run: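 HEK293T PR-UAS-bla, 3,000 cells/well, 2% charcoal-stripped FBS; 6 h settle, compound 16 h at 37C/5% CO2; LiveBLAzer 2 h RT, then CellTiter-Glo 30 min RT, luminescence read.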

[9] = target: Estrogen receptor (Homo sapiens) (UniProt P03372); assay: qHTS assay to identify small molecule agonists of the estrogen receptor alpha (ER-alpha) signaling pathway in the presence of an antagonist (AID 1259383; calls by dose curve; also: top concentration of the series differs between compounds; nearly all actives have a fitted effect of over 15% in size)
Estrogen receptor (Homo sapiens), sequence (P03372 whole entry, looked up): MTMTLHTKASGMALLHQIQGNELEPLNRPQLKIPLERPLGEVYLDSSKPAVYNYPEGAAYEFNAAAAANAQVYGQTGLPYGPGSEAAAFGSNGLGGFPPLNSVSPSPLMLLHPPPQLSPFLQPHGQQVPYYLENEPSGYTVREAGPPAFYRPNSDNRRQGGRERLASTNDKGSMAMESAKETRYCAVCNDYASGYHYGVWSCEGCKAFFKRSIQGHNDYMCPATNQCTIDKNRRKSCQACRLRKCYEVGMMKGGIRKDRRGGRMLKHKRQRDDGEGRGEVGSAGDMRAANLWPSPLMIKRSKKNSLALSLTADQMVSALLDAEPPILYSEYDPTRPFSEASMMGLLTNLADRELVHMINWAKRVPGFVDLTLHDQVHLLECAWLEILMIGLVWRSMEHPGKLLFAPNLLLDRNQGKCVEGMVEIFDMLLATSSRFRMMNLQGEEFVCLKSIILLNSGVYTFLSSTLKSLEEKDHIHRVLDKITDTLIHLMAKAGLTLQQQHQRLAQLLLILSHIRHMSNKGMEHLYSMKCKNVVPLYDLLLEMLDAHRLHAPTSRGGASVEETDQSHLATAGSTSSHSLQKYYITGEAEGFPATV
How it was run: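 ER-alpha agonism measured under antagonist challenge: 10.0nM ICI-182,780 (final) plus compound, 15 concentrations, 22hr, VM7Luc4E2 ERE-luciferase cells. Read by luminescence.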

[10] = qHTS assay to identify small molecule antagonists of the TGF-beta/Smad signaling pathway - cell viability counter screen (AID 1346824); also: nearly all actives have a fitted effect of over 50% in size
How it was run: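 SBE-bla HEK 293T cells, incubated overnight, then compound plus 0.25 ng/mL TGF-beta1 (stock added) for 5 hr at 37 C. Viability was read in the same wells by CellTiter-Glo luminescence after 30 min at room temperature.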
% is scaled to controls: 0 for no effect and ±100 for the full control effect.

CC(=O)OC(C)(C)Cc1ccccc1
inactive: outcome [1] | outcome [2] | outcome [3] | Potency [4] | Potency [5] | Potency [6] | Potency [7] | Potency [8]

Cc1ccccc1C
inactive: outcome [1] | outcome [9] | Potency [4] | Potency [5] | Potency [6] | Potency [7] | Potency [8] | outcome [10]

C1=C\CC/C=C\CC/1
inactive: outcome [1] | outcome [9] | Potency [4] | Potency [5] | Potency [6] | Potency [7] | Potency [8] | outcome [10]

Cc1cc(O)c2c(c1)C(=O)c1cccc(O)c1C2=O
inactive: outcome [1] | outcome [9] | Potency [5] | Potency [7] | Potency [8] | outcome [10]

CC(=O)OCC(=O)[C@@]1(O)[C@H](OC(C)=O)C[C@H]2[C@@H]3CCC4=CC(=O)C=C[C@]4(C)[C@@]3(F)[C@@H](O)C[C@@]21C
inactive: outcome [1] | outcome [9] | Potency [5] | Potency [7] | Potency [8] | outcome [10]

C[Si]1(C)N[Si](C)(C)N[Si](C)(C)N1
inactive: outcome [1] | outcome [9] | Potency [4] | Potency [5] | Potency [6] | Potency [7] | outcome [10]

CCCCCCCCCCCCC1CO1 (configuration not stated)
inactive: outcome [1] | outcome [9] | Potency [4] | Potency [6] | Potency [7] | outcome [10]

O=S1(=O)CCCC1
inactive: outcome [1] | outcome [9] | Potency [4] | Potency [5] | Potency [7] | Potency [8] | outcome [10]

CCCO
inactive: outcome [1] | outcome [9] | Potency [5] | Potency [6] | Potency [7] | Potency [8] | outcome [10]

CCNC(=O)NCCCOc1cccc(CN2CCCCC2)c1
inactive: outcome [1] | outcome [9] | Potency [4] | Potency [5] | Potency [6] | Potency [7] | outcome [10]

Cc1ncc([N+](=O)[O-])n1CC(O)CCl (configuration not stated)
inactive: outcome [1] | outcome [2] | outcome [3] | Potency [4] | Potency [5] | Potency [6] | Potency [7] | Potency [8]

CC(C)C(=O)Nc1cccc(C(F)(F)F)c1
inactive: outcome [1] | outcome [9] | Potency [5] | Potency [6] | Potency [7] | Potency [8] | outcome [10]

COc1cc2c(Nc3ccc(Br)cc3F)ncnc2cc1OCC1CCN(C)CC1
inactive: outcome [1] | outcome [9] | Potency [4] | Potency [5] | Potency [6] | Potency [7] | Potency [8] | outcome [10]

O=[Si]=O
inactive: outcome [1] | outcome [9] | Potency [4] | Potency [5] | Potency [6] | Potency [7] | Potency [8]

CC1=NN(c2ccc(S(=O)(=O)O)cc2)C(=O)C1N=Nc1ccccc1 (configuration not stated)
inactive: outcome [1] | outcome [9] | Potency [5] | Potency [6] | Potency [7] | Potency [8] | outcome [10]

C=CCOCC(O)CCl (configuration not stated)
inactive: outcome [1] | outcome [9] | Potency [4] | Potency [5] | Potency [6] | Potency [7] | Potency [8]

NC(Cc1c[nH]c2ccccc12)C(=O)O (configuration not stated)
inactive: outcome [1] | outcome [2] | outcome [3] | Potency [4] | Potency [5] | Potency [6] | Potency [7] | Potency [8]

C=C(C)[C@@H]1CC[C@@H](C)C[C@@H]1O
inactive: outcome [1] | outcome [2] | outcome [3] | Potency [4] | Potency [5] | Potency [6] | Potency [7] | Potency [8]

CCCOCCOCCOCCO
inactive: outcome [1] | outcome [9] | Potency [5] | Potency [7] | outcome [10]

Cc1c(C(C)C)c(=O)n(-c2ccccc2)n1C
inactive: outcome [1] | outcome [9] | Potency [5] | Potency [7] | outcome [10]

OC(CCN1CCCCC1)(c1ccccc1)c1ccccc1
inactive: outcome [1] | outcome [9] | Potency [6] | Potency [7] | Potency [8] | outcome [10]

CCC(=O)c1ccc(O)cc1
inactive: outcome [1] | outcome [9] | Potency [4] | Potency [5] | Potency [6] | Potency [7] | Potency [8] | outcome [10]

CCC(CO)CO
inactive: outcome [1] | outcome [9] | Potency [4] | Potency [5] | Potency [6] | Potency [7] | Potency [8] | outcome [10]

CC(=O)N(CC(O)CO)c1c(I)c(C(=O)NCC(O)CO)c(I)c(C(=O)NCC(O)CO)c1I (configuration not stated)
inactive: outcome [1] | outcome [9] | Potency [4] | Potency [5] | Potency [6] | Potency [7] | Potency [8] | outcome [10]

Cc1ccccc1OCC1CO1 (configuration not stated)
inactive: outcome [1] | outcome [9] | Potency [4] | Potency [5] | Potency [6] | Potency [7] | Potency [8] | outcome [10]

O=C(Nc1cccc(C2=NCCN2)c1)Nc1cccc(C2=NCCN2)c1
inactive: activity change, negative = cytotoxicity [1] -2.3% [at 19 µM] | activation [9] 0.321% [at 19 µM] | activity change, negative = cytotoxicity [4] 1.98% [at 19 µM] | activity change, negative = cytotoxicity [7] 21% [at 18.9 µM] | activity change, negative = cytotoxicity [8] 7.7% [at 19 µM] | viability change, negative = cytotoxic [10] -4.13% [at 15.8 µM]

CC(C)SCc1ccco1
inactive: outcome [1] | outcome [9] | Potency [4] | Potency [5] | Potency [6] | Potency [7] | Potency [8] | outcome [10]
